Measured values as given in the supplement of paper PMC9254222.
The full ranking holds about 1,100 compounds; the median of “Wnt reporter firefly/Renilla luciferase ratio relative to plate median” is about 1.1, and the highest 2% start at about 1.6. What follows is part of a selection rich in the highest values, with near analogues and random picks from the rest.

Test system: HEK293T (UBE3A T485A transfected, BAR Wnt reporter)
Assay: Wnt reporter firefly/Renilla luciferase ratio relative to plate median (fold (linear ratio)); higher = more Wnt/beta-catenin reporter activation
Details: 24 h
Procedure, shortened: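 Chemicals were robotically dosed at 0.01–100 uM for 24 h onto HEK293T cells, starting four hours after transfection with a BAR firefly luciferase Wnt reporter, TK-Renilla and an expression plasmid. The cells had been plated at 4500 cells/well in DMEM with 10% FBS at 37°C and 5% CO2. Following a Dual-Glo luciferase readout, the firefly/Renilla ratio served as the Wnt activity measure and raw Renilla as the cell health measure, both median-centred on each plate. Each value is the mean of four biological replicates.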

| SMILES | Wnt reporter firefly/Renilla luciferase ratio (concentration: 0.1 uM) | Wnt reporter firefly/Renilla luciferase ratio (concentration: 1 uM) | Wnt reporter firefly/Renilla luciferase ratio (concentration: 10 uM) | Wnt reporter firefly/Renilla luciferase ratio (concentration: 100 uM) | Wnt reporter firefly/Renilla luciferase ratio (concentration: 0.01 uM) |
| --- | --- | --- | --- | --- | --- |
| CS(=O)(=O)O.Cc1nccn1-c1ccc(Sc2cccc(C3(C(N)=O)CCOCC3)c2)cc1 | 1.01 | 0.73 | 0.387 | 0.282 |  |
| Nc1ncn([C@@H]2O[C@H](CO)[C@@H](O)[C@H]2O)c(=O)n1 [5-azacytidine] | 1.52 | 1.36 | 0.213 | 2.42 | 1.01 |
| CC(=O)c1ccccc1 [Acetophenone] | 1.48 | 1.03 | 1.27 | 1.46 |  |
| CCCCOC(=O)c1ccccc1 [Butyl benzoate] | 1.4 | 0.911 | 1.09 | 1.11 |  |
| O=C(CCCN1CCC(O)(c2ccc(Cl)cc2)CC1)c1ccc(F)cc1 [Haloperidol] | 1.01 | 0.984 | 0.916 | 0.572 |  |
| O=C(O)/C=C/C(=O)O.O=C1c2ccccc2C(=O)N1CCc1noc(-c2ccc(CN3CCCCCC3)s2)n1 | 1.17 | 1.07 | 0.907 | 0.252 |  |
| O=C(N[C@@H](c1ccccc1)[C@@H]1CCCCN1)c1cccc(C(F)(F)F)c1Cl | 0.912 | 1.24 | 0.921 |  |  |
| CCOCCOCCO [2-(2-Ethoxyethoxy)ethanol] | 0.833 | 1.24 | 0.948 | 1.26 |  |
| CCCCCCCCCCCCCCCCOS(=O)(=O)[O-].[Na+] [Sodium hexyldecyl sulfate] | 0.784 | 1.09 | 0.931 | 1.7 |  |
| Cc1[nH]nc2c1N=C(c1ccccc1Cl)c1cc([N+](=O)[O-])ccc1N2 | 1.21 | 1.72 | 104 | 89.3 |  |
| CC(C)(C)c1ccccc1 [tert-Butylbenzene] | 1.01 | 0.913 | 0.895 | 1.16 |  |
| O=c1ccn(C2OC(COP(=O)(O)OP(=O)(O)OP(=O)(O)O)C(O)C2O)c(=O)[nH]1 (centres undefined) | 1.13 | 1.15 | 1.07 | 1.94 | 1.43 |
| CCC(C)c1ccccc1O (centres undefined) [2-(Butan-2-yl)phenol] | 1.19 | 0.977 | 0.947 | 1.14 |  |
| CC(=O)c1ccc2c(c1)[C@H](NC(=O)c1ccc(F)cc1)[C@@H](O)C(C)(C)O2 [Carabersat] | 1.27 | 1.07 | 1.04 | 1.43 |  |
| CCc1ccc(CCOc2ccc(CC3SC(=O)NC3=O)cc2)nc1.Cl (centres undefined) [Pioglitazone hydrochloride] | 0.94 | 0.896 | 0.903 | 1.1 |  |
| CCCCCCCCCCCC[N+](C)(C)C.[Cl-] [Dodecyltrimethylammonium chloride] | 1.41 | 1.1 | 0.377 |  |  |
| N#C[C@@H]1CC(F)(F)CN1C(=O)CNC1CC2CCC(C1)N2c1ncccn1 (some centres undefined) | 0.985 | 0.923 | 0.937 | 0.82 |  |
| CCCCCCCCOc1ccc(C(=O)c2ccccc2)c(O)c1 [Octabenzone] | 1.12 | 1.08 | 0.916 | 1.2 |  |
| CCCc1ccccc1 [Propylbenzene] | 0.987 | 0.856 | 0.88 | 1.43 |  |

| SMILES | Wnt reporter firefly/Renilla luciferase ratio (concentration: 0.1 uM) | Wnt reporter firefly/Renilla luciferase ratio (concentration: 1 uM) | Wnt reporter firefly/Renilla luciferase ratio (concentration: 10 uM) | Wnt reporter firefly/Renilla luciferase ratio (concentration: 100 uM) | Wnt reporter firefly/Renilla luciferase ratio (concentration: 0.01 uM) |
| --- | --- | --- | --- | --- | --- |
| C#C[C@]1(O)CC[C@H]2[C@@H]3CCC4=CC(=O)CC[C@@H]4[C@H]3CC[C@@]21CC [Norgestrel] | 0.82 | 1.09 | 1.07 | 1.36 |  |
| CCCC(=O)O [Butanoic acid] | 1.31 | 1 | 1.12 | 1.62 |  |
| O=N[O-].[Na+] [Sodium nitrite] | 1.13 | 0.943 | 1.4 | 1.29 |  |
| C=C(C)C(N)=O [Methacrylamide] | 1.22 | 1.04 | 1.05 | 1.25 |  |
| O=C(N[C@@H](Cc1ccccc1)[C@@H](O)C(=O)N1C[C@@H](O)[C@@H](O)C1)c1cc2cc(Cl)ccc2[nH]1 [Ingliforib] | 1.29 | 1.69 | 0.888 | 0.353 |  |
| CCOC(N)=O [Urethane] | 1.05 | 0.955 | 1.11 | 1.3 |  |
| C=CCc1ccc(O)c(OC)c1 [Eugenol] | 1.02 | 1.13 | 1.19 | 1.55 |  |
| CC(C)=CCCC(C)=CC=O [3,7-Dimethyl-2,6-octadienal] | 1.11 | 1.26 | 1.03 | 1.09 |  |
| CCSC(=O)N(CC(C)C)CC(C)C [Butylate] | 1.31 | 1.21 | 1.71 | 0.486 | 1.05 |
| CCCCCCCCOC(=O)c1cc(O)c(O)c(O)c1 [Octyl gallate] | 1.25 | 1.3 | 0.702 | 0.614 |  |
| O=[N+]([O-])C(CO)(CO)CO [2-(Hydroxymethyl)-2-nitro-1,3-propanediol] | 0.982 | 1.11 | 1.27 | 1.27 |  |
| CC(C)CCCCCCOC(=O)c1ccc(C(=O)OCCCCCCC(C)C)c(C(=O)OCCCCCCC(C)C)c1 [Triisononyl trimellitate] | 1.08 | 0.919 | 1.18 | 1.34 |  |
| COc1ccc(S(=O)(=O)N2C(=O)[C@@](c3ccccc3OC)(N3C[C@H](O)C[C@H]3C(=O)N(C)C)c3cc(Cl)ccc32)c(OC)c1 [Nelivaptan] | 1.09 | 0.857 | 0.612 | 0.355 |  |
| C[C@@H](Oc1ccc(CNC(=O)c2cccnc2Oc2ccc3c(c2)OCO3)c(F)c1)C(=O)O | 1.14 | 1.12 | 1.13 | 1.33 |  |
| CCCCCCCCCCCCOS(=O)(=O)[O-].[Na+] [Sodium dodecyl sulfate] | 1.32 | 0.99 | 1.05 | 0.875 |  |
| O=c1nc(-c2ccc(C(F)(F)F)cc2)[nH]c2c1CSCC2 | 0.688 | 0.648 | 0.664 | 0.578 | 0.923 |
| CC[C@H](C)[C@@H](C(=O)O)n1sc2ccccc2c1=O | 0.996 | 0.949 | 0.684 | 0.568 |  |
| CC[C@H](c1ccc(O)cc1)[C@@H](CC)c1ccc(O)cc1 [meso-Hexestrol] | 0.858 | 1.05 | 0.711 | 0.0535 |  |
| O=C(CCCCCCC(=O)Nc1ccccc1)NO [Vorinostat (SAHA)] | 1.23 | 1.05 | 3.08 |  | 1.33 |
